Source: PubChem BioAssay (NCI)
Where “and” joins values, the source holds several entries; their conditions need not be identical. Equal values may be shown once. About 79,000 compounds went through this panel and 15% of them were active in at least one assay; those are over-represented in the sample as a whole. Some compounds were tested as several samples or in several runs, with calls that do not always agree. Calls of active or inactive are those of the source. Rule as the data show it: active = growth inhibition above about 70%; inactive = the rest.

Columns and labels:
[1] = NCI Yeast Anticancer Drug Screen. Data for the rad52 strain (AID 147);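 also: 0% = growth of vehicle-treated control cultures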; conditions: S. cerevisiae rad52 mutant growth inhibition, stronger effect = higher value
Procedure, shortened: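 Inhibition of yeast growth, referenced to vehicle controls, was the measured output for a strain with defective DNA damage repair.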

[2] = NCI Yeast Anticancer Drug Screen. Data for the wt1 strain (AID 149);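 also: 0% = growth of vehicle-treated wt1 cultures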; conditions: S. cerevisiae wt1 strain (SPY 50644) growth inhibition, stronger effect = higher value
Procedure, shortened: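 Readout: yeast growth inhibition, normalised to vehicle controls, in the wt1 strain exposed to test compounds.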

[3] = NCI Yeast Anticancer Drug Screen. Data for the mgt1 strain (AID 153); conditions: S. cerevisiae mgt1 mutant growth inhibition, stronger effect = higher value
Procedure, shortened: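 In the mgt1 strain, test compounds were added and growth inhibition was determined relative to vehicle-treated controls.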

[4] = NCI Yeast Anticancer Drug Screen. Data for the rad50 strain (AID 155);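 also: 0% = growth of vehicle-only cultures of the same strain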; conditions: S. cerevisiae rad50 strain growth inhibition, stronger effect = higher value
Procedure, shortened: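 Compounds were tested on a yeast strain with an engineered DNA damage repair alteration; the reported value is growth inhibition normalised to vehicle treatment.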

[5] = NCI Yeast Anticancer Drug Screen. Data for the mec2-1 strain (AID 157); conditions: S. cerevisiae mec2-1 strain, stronger effect = higher value
Procedure, shortened: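 Each compound was tested on mec2-1 yeast, a strain altered in DNA damage repair or cell cycle control. Growth inhibition is reported relative to vehicle.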

[6] = NCI Yeast Anticancer Drug Screen. Data for the rad14 strain (AID 159);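 also: 0% = growth of vehicle-treated control cultures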; conditions: S. cerevisiae rad14 strain growth inhibition, stronger effect = higher value
Procedure, shortened: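 Compound-treated yeast with a defined DNA-repair lesion; growth inhibition normalised to vehicle-treated cultures.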

[7] = NCI Yeast Anticancer Drug Screen. Data for the CLN2oe strain (AID 163);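 also: 0% = growth of vehicle-only control cultures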; conditions: S. cerevisiae CLN2oe strain, stronger effect = higher value
Procedure, shortened: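 First, the altered yeast strain was treated with each compound; second, its growth was measured; finally, inhibition was derived by comparison with vehicle controls.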

[8] = NCI Yeast Anticancer Drug Screen. Data for the bub3 strain (AID 167); conditions: S. cerevisiae bub3 mutant strain, stronger effect = higher value
Procedure, shortened: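 Growth of a checkpoint-deficient yeast mutant is measured after compound exposure. Values represent inhibition relative to vehicle.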

[9] = NCI Yeast Anticancer Drug Screen. Data for the wt2 strain (AID 169);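 also: 0% = growth of vehicle-treated yeast cultures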; conditions: S. cerevisiae wt2 strain growth inhibition, stronger effect = higher value
Procedure, shortened: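 The panel's yeast strains carry defined changes in DNA repair or cell cycle genes. Each strain is grown with compound, and growth loss is scored relative to vehicle.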

[10] = NCI Yeast Anticancer Drug Screen. Data for the mlh1 strain (AID 171);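 also: 0% = growth of vehicle-treated control cultures of the same strain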; conditions: S. cerevisiae mlh1 strain growth inhibition, stronger effect = higher value
Procedure, shortened: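 Inhibition values reflect reduced yeast growth in the presence of compound, referenced to vehicle controls, using a strain chosen for its alteration in DNA repair or cell cycle control.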

[11] = NCI Yeast Anticancer Drug Screen. Data for the sgs1 strain (AID 173);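 also: 0% = growth of vehicle-only control cultures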; conditions: S. cerevisiae sgs1 mutant, stronger effect = higher value
Procedure, shortened: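 Vehicle-treated cultures served as reference for growth inhibition of a yeast strain altered in DNA damage repair or cell cycle control after compound exposure.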

[12] = NCI Yeast Anticancer Drug Screen. Data for the rad18 strain (AID 177); conditions: S. cerevisiae rad18 mutant growth inhibition, stronger effect = higher value
Procedure, shortened: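 Steps: expose repair-mutant yeast to compound; measure growth; express as inhibition relative to vehicle control.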

[13] = NCI Yeast Anticancer Drug Screen. Data for the rad50EPP+ strain (AID 151);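 also: 0% = growth of vehicle-treated control cultures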; conditions: S. cerevisiae rad50 mutant strain, stronger effect = higher value
Procedure, shortened: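 Genetically defined yeast (rad50EPP+, DNA damage repair alteration) is grown with compound, and inhibition of growth is expressed relative to vehicle-treated controls.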

[14] = NCI Yeast Anticancer Drug Screen. Data for the sgs1 mgt1 strain (AID 161);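 also: 0% = growth of cultures given vehicle only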; conditions: S. cerevisiae sgs1 mgt1 strain, stronger effect = higher value
Procedure, shortened: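 Genetically altered yeast, compound exposure, growth inhibition relative to vehicle.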

[15] = NCI Yeast Anticancer Drug Screen. Data for the mlh1 rad18 strain (AID 175); conditions: S. cerevisiae mlh1 rad18 strain growth inhibition, stronger effect = higher value
Procedure, shortened: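 Inhibition values reflect reduced growth of mutant yeast versus vehicle-treated controls following compound exposure; the mutations affect DNA damage repair.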

[16] = NCI Yeast Anticancer Drug Screen. Data for the cln2 rad14 strain (AID 165);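 also: 0% = growth equal to vehicle treated cultures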; conditions: S. cerevisiae cln2 rad14 strain, stronger effect = higher value
Procedure, shortened: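 Test compounds were added to cln2 rad14 yeast cultures; inhibition of growth was then determined by comparison with vehicle treatment.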

[17] = at 5.0 µM (retest, dose inferred, filed as 0.5)
[18] = at 50.0 µM (retest, dose inferred, filed as 5.0)

Measured: growth inhibition

Cc1cc(O)c2c(c1)C(=O)C=C(Br)C2=O
active: [1]; at 3.7 µM 76% | [1]; at 11.0 µM 98% | [1]; at 33.0 µM 98% | [1]; at 100.0 µM 94% | [2]; at 33.0 µM 98% | [2]; at 100.0 µM 96% | [3]; at 11.0 µM 72% | [3]; at 33.0 µM 98% | [3]; at 100.0 µM 97% | [4]; at 3.7 µM 71% | [4]; at 11.0 µM 97% | [4]; at 33.0 µM 99% | [4]; at 100.0 µM 94% | [5]; at 11.0 µM 94% | [5]; at 33.0 µM 99% | [5]; at 100.0 µM 98% | [6]; at 11.0 µM 97% | [6]; at 33.0 µM 99% | [6]; at 100.0 µM 96% | [7]; at 33.0 µM 99% | [7]; at 100.0 µM 97% | [8]; at 1.2 µM 88% | [8]; at 3.7 µM 86% | [8]; at 11.0 µM 98% | [8]; at 33.0 µM 92% | [8]; at 100.0 µM 98% | [9]; at 33.0 µM 99% | [9]; at 100.0 µM 97% | [10]; at 11.0 µM 71% | [10]; at 33.0 µM 99% | [10]; at 100.0 µM 98% | [11]; at 33.0 µM 99% | [11]; at 100.0 µM 96% | [12]; at 11.0 µM 95% | [12]; at 33.0 µM 98% | [12]; at 100.0 µM 94%
inactive: [1]; at 1.2 µM 38% | [2]; at 1.2 µM -1% | [2]; at 3.7 µM -2% | [2]; at 11.0 µM 6% | [3]; at 1.2 µM 7% | [3]; at 3.7 µM 21% | [4]; at 1.2 µM 38% | [5]; at 1.2 µM 40% | [5]; at 3.7 µM 67% | [6]; at 1.2 µM 37% | [6]; at 3.7 µM 64% | [7]; at 1.2 µM 7% | [7]; at 3.7 µM 16% | [7]; at 11.0 µM 40% | [9]; at 1.2 µM -4% | [9]; at 3.7 µM 7% | [9]; at 11.0 µM 54% | [10]; at 1.2 µM 11% | [10]; at 3.7 µM 25% | [11]; at 1.2 µM 4% | [11]; at 3.7 µM 11% | [11]; at 11.0 µM 66% | [12]; at 1.2 µM 10% | [12]; at 3.7 µM 41%

CCn1ncc(N=O)c1N
70.2% (active) and 51.5% (inactive): [4]; at 50.0 µM
81.4% (active) and 51% (inactive): [8]; at 50.0 µM
active: [13]; at 100.0 µM 71% | [8]; at 100.0 µM 78% | [15]; [18] 73% | [12]; at 100.0 µM 74%
87.3% (active) and 26.6% (inactive): [15]; at 50.0 µM
inactive: [1]; at 1.2 µM 0% | [1]; at 3.7 µM 3% | [1]; at 11.0 µM 9% | [1]; at 33.0 µM 29% | [1]; at 100.0 µM 58% | [2]; at 1.2 µM 6% | [2]; at 3.7 µM 14% | [2]; at 11.0 µM 23% | [2]; at 33.0 µM 24% | [2]; at 100.0 µM 39% | [13]; at 1.2 µM 0% | [13]; at 3.7 µM -4% | [13]; at 11.0 µM 3% | [13]; at 33.0 µM 28% | [4]; at 1.2 µM -1% | [4]; at 3.7 µM -1% | [4]; [17] 27% | [4]; at 11.0 µM 6% | [4]; at 33.0 µM 24% | [4]; [18] 61% | [4]; at 100.0 µM 54% | [5]; at 1.2 µM 3% | [5]; at 3.7 µM 11% | [5]; [17] 8% | [5]; at 11.0 µM 23% | [5]; at 33.0 µM 37% | [5]; [18] 35% | [5]; at 50.0 µM 67% and 42% | [5]; at 100.0 µM 57% | [14]; [17] 21% | [14]; [18] 61% | [14]; at 50.0 µM 62.5% and 19.6% | [8]; at 1.2 µM 2% | [8]; at 3.7 µM 9% | [8]; [17] 41% | [8]; at 11.0 µM 33% | [8]; at 33.0 µM 64% | [8]; [18] 68% | [9]; at 1.2 µM 6% | [9]; at 3.7 µM 18% | [9]; at 11.0 µM 26% | [9]; at 33.0 µM 25% | [9]; at 100.0 µM 39% | [10]; at 1.2 µM 3% | [10]; at 3.7 µM 5% | [10]; at 11.0 µM 20% | [10]; at 33.0 µM 35% | [10]; at 100.0 µM 53% | [11]; at 1.2 µM 5% | [11]; at 3.7 µM 16% | [11]; at 11.0 µM 26% | [11]; at 33.0 µM 39% | [11]; at 100.0 µM 61% | [15]; [17] 33% | [12]; at 1.2 µM 1% | [12]; at 3.7 µM 8% | [12]; at 11.0 µM 9% | [12]; at 33.0 µM 51%

Cc1cc(Cl)nc2nc(Cl)c(N)cc12
inactive: [1]; at 1.2 µM -8% | [1]; at 3.7 µM -3% | [1]; at 11.0 µM -10% | [1]; at 33.0 µM 16% | [1]; at 100.0 µM 69% | [2]; at 1.2 µM -16% | [2]; at 3.7 µM -7% | [2]; at 11.0 µM -2% | [2]; at 33.0 µM 2% | [2]; at 100.0 µM 27% | [3]; at 1.2 µM -14% | [3]; at 3.7 µM -12% | [3]; at 11.0 µM -9% | [3]; at 33.0 µM 20% | [4]; at 1.2 µM -4% | [4]; at 3.7 µM -18% | [4]; [17] 11% | [4]; at 11.0 µM -4% | [4]; at 33.0 µM 8% | [4]; [18] 55% | [4]; at 50.0 µM 38.6% | [4]; at 100.0 µM 51% | [5]; at 1.2 µM -13% | [5]; at 3.7 µM -17% | [5]; [17] 7% | [5]; at 11.0 µM -7% | [5]; at 33.0 µM 32% | [5]; [18] 62% | [5]; at 50.0 µM 62.9% | [5]; at 100.0 µM 44% | [6]; at 1.2 µM 1% | [6]; at 3.7 µM 2% | [6]; at 11.0 µM 1% | [6]; at 33.0 µM 28% | [14]; [17] -11% | [14]; [18] 55% | [7]; at 1.2 µM 4% | [7]; at 3.7 µM 1% | [7]; at 11.0 µM 5% | [7]; at 33.0 µM 6% | [7]; at 100.0 µM 54% | [16]; [17] 29% | [16]; [18] 42% | [16]; at 50.0 µM 22.6% | [8]; at 1.2 µM -20% | [8]; at 3.7 µM -2% | [8]; [17] -24% | [8]; at 11.0 µM -4% | [8]; at 33.0 µM 1% | [8]; [18] 30% | [8]; at 50.0 µM 48.2% | [8]; at 100.0 µM 67% | [9]; at 1.2 µM -22% | [9]; at 3.7 µM -16% | [9]; at 11.0 µM -24% | [9]; at 33.0 µM 21% | [10]; at 1.2 µM -16% | [10]; at 3.7 µM -2% | [10]; at 11.0 µM -2% | [10]; at 33.0 µM 14% | [11]; at 1.2 µM -2% | [11]; at 3.7 µM -6% | [11]; at 11.0 µM -1% | [11]; at 33.0 µM 13% | [11]; at 100.0 µM 63% | [15]; [17] 11% | [12]; at 1.2 µM -29% | [12]; at 3.7 µM -24% | [12]; at 11.0 µM -10% | [12]; at 33.0 µM 35%
active: [3]; at 100.0 µM 87% | [6]; at 100.0 µM 78% | [14]; at 50.0 µM 73.5% | [9]; at 100.0 µM 94% | [10]; at 100.0 µM 80% | [15]; [18] 84% | [12]; at 100.0 µM 80%
